Data reported in PubChem BioAssay AID449762 (Southern Research Specialized Biocontainment Screening …, 2010).
Hit rate of the full screen: of about 330,000 compounds, about 1,900 (0.58%) were called active. Not shown: some 4% with an inconclusive outcome. The list is a sample of the results. Results with a measured potency or affinity are listed apart. Values without a mark were called inactive. Rule as the data show it: inconclusive = inhibition above about 70% without an active follow-up result; inactive = below that.

Assay: M. tuberculosis growth inhibition, HTS (AID 449762);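 also: bacterial growth assessed after seven days of incubation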
Details: M. tuberculosis H37Rv growth inhibition, 7H9 media; at 25 µM; hits give high values

Row | SMILES | inhibition
1 | Cc1cc(OC(=O)C(c2ccccc2)c2ccccc2)c([N+](=O)[O-])c(=O)[nH]1 | 1.27%
2 | CC1=NN2C(=N)/C(=C\c3cc(C)n(-c4ccccc4)c3C)C(=O)N=C2S1 | -0.68%
3 | NC(=O)CSc1n[nH]c(=O)n1CCc1ccccc1 | -5.89%
4 | O=c1ccsn1Cc1ccccc1 | 2.59%
5 | CCCCCCN1Cc2ccccc2C1 | 3.68%
6 | Cc1ccc(OCCCCNC(C)c2ccccc2)c(C)c1 (stereo not given) | 7.81%
7 | c1ccc(CCNCCCOc2cccc3ccccc23)cc1 | 40.1%
8 | C#CCNC(=O)C1=C[C@H](c2ccc3c(c2)OCO3)C[C@H](OCc2ccc(CO)cc2)O1 | 6.55%
9 | COc1ccccc1N1CCN(CC(=O)Nc2nc(C)c(C(=O)N(C)C)s2)CC1 | 0.78%
10 | Nc1nc(-c2cc3ccccc3o2)cs1 | 27.5%
11 | CN1CCN(c2nc(-c3cc4ccccc4o3)cs2)CC1 | 1.67%
12 | COc1ccc2[nH]c(C)c(CCN(Cc3cccs3)C(=S)Nc3ccccc3)c2c1 | -7.77%
13 | CCCCn1cnc2c1c(=O)n(CC(=O)c1cc(C)n(C)c1C)c(=O)n2CC(C)C | 5.57%
14 | Cc1ccc(CN2CCN(Cc3ccc4c(c3)OCCO4)CC2CCO)cc1 (stereo not given) | -5.47%
15 | O=C(c1nc2ccccc2[nH]1)c1ccccc1[N+](=O)[O-] | 13%
16 | COc1nc(N(c2ccccc2)c2ccccc2)nc(-n2ccnc2)n1 | 34.2%
17 | c1ccc(N(c2ccccc2)c2nc(-n3ccnc3)nc(-n3ccnc3)n2)cc1 | -9.38%
18 | CN(c1ccccc1)c1nc(-n2ccnc2)nc(-n2ccnc2)n1 | 5.05%
19 | CCCCNc1nc(-c2ccccc2)nc(-n2ccnc2)n1 | 10%
20 | COC(=O)c1ccc(C2c3c(oc4ccc(F)cc4c3=O)C(=O)N2CCO)cc1 (stereo not given) | -6.43%
21 | COc1ccccc1NC(=O)c1ccc2nsnc2c1 | 5.74%
22 | CCN1C(=O)C(CC(=O)NCCc2ccccc2)N(NC(=O)c2cccnc2)C1=S (stereo not given) | 12%
23 | Clc1ccccc1N=C1SCCS1 | -6.64%
24 | CSc1ncccc1C(=O)N(C)CC(=O)Nc1ccc(Cl)c(C(F)(F)F)c1 | -3%

Row | SMILES | inhibition
25 | COc1ccccc1N1CCN(C(=O)C2CCN(S(=O)(=O)c3ccc(F)cc3)CC2)CC1 | -1.53%
26 | CC(=O)Nc1cc(C(=O)N2CCc3ccccc3C2)ccc1Sc1ccc(Cl)cc1 | 2.06%
27 | Cc1nc2c(C)cccn2c(=O)c1NC(=O)c1cccs1 | -5.13%
28 | C=CCNc1oc(-c2ccc(Cl)cc2)nc1C#N | 47.3%
29 | C=CCNc1oc(-c2ccc(OC)cc2)nc1C#N | 4.44%
30 | NS(=O)(=O)c1ccc(NC(=O)CSc2nnc(Cc3cccs3)n2-c2ccccc2)cc1 | 10.1%
31 | O=C(/C=C/c1ccccc1)N1CCN(c2ccccn2)CC1 | -12.8%
32 | O=C1/C(=N\S(=O)(=O)c2cccs2)C([n+]2ccccc2)=C([O-])c2ccccc21 | -2.62%
33 | CCc1cc[n+](C2=C([O-])c3ccccc3C(=O)/C2=N\S(=O)(=O)c2cccs2)cc1 | 2.09%
34 | CCCCC1(C(=O)OCC)CC(CN2CCOCC2)OC1=O (stereo not given) | -5.65%
35 | CN1CCN(c2ccc(NC(=O)c3cccs3)cc2)CC1 | 0.58%
36 | COC(=O)C1=C(C)Nc2[nH]c(=S)[nH]c(=O)c2C1c1ccc(OC)cc1 (stereo not given) | -7.09%
37 | O=C(O)COc1ccc(/C=N/Nc2nc(Nc3ccccc3)nc(N3CCCCC3)n2)cc1 | 23.6%
38 | COc1cc(/C=N/Nc2nc(Nc3ccccc3)nc(N3CCCCC3)n2)ccc1OCC(=O)O | 58.2%
39 | N/C(=N\OC(=O)CC1CCCCC1)c1ccc([N+](=O)[O-])cc1 | -1.51%
40 | CCCn1c(=N)c(C(=O)NCC2CCCO2)cc2c(=O)n3cccc(C)c3nc21 (stereo not given) | -2.2%
41 | CCOCCCn1c(=N)c(C(=O)NCc2ccc3c(c2)OCO3)cc2c(=O)n3cccc(C)c3nc21 | 68.2%
42 | Brc1ccc(-c2csc(-c3ccncc3)n2)cc1 | 36.4%
43 | Brc1ccc(-c2csc(Nc3nc(-c4ccc(Br)cc4)cs3)n2)cc1 | 8.54%
44 | Cc1ccc(NC(=S)N2CCN(c3ccccn3)CC2)c(C)c1 | 5.35%
45 | Cc1c(N=NC2=C(O)CC(C)(C)CC2=O)cc2c(c1[N+](=O)[O-])C(C)(C)CC2(C)C | 6%
46 | O=[N+]([O-])c1ccc(Nc2ccc(F)cc2)nc1 | -2.27%
47 | COc1ccc(NC(=O)COC(=O)c2cc3c(s2)CCC3)cc1 | 9.83%
48 | NC(=O)c1ccc(NC(=O)COC(=O)c2cc3c(s2)CCC3)cc1 | 6.74%

Row | SMILES | inhibition
49 | CCN1CCN(c2nc(C)c3c(n2)CC(C)CC3=O)CC1 (stereo not given) | 11.3%
50 | COC(=O)c1ccc(COc2cc([N+](=O)[O-])cc3cccnc23)o1 | -2.4%
51 | COC(=O)c1ccc(COc2cc([N+](=O)[O-])cc3cccnc23)cc1 | 3.92%
52 | O=C(CN1c2ccccc2Sc2ccccc21)N/N=C/c1ccc(Cl)cc1Cl | 4%
53 | COc1ccccc1C(=O)NNC(=O)C12CC3CC(CC(C3)C1)C2 | -6.93%
54 | Cc1cc(C)c2c(CN3CCN(Cc4ccccc4)CC3)cc(=O)oc2c1 | 0.88%
55 | Cc1ccc2c(CN3CCN(Cc4ccccc4)CC3)cc(=O)oc2c1C | 3.31%
56 | Fc1ccccc1N1CCN(C(c2ccncc2)c2nnnn2C2CCCC2)CC1 (stereo not given) | -0.2%
57 | O=C(NCCO)c1cccc(S(=O)(=O)N2CCCCC2)c1 | -4.67%
58 | CC1CC(C)CN(C(=O)CN2C(=O)NC3(CCCCCC3)C2=O)C1 (stereo not given) | 6.02%
59 | N#Cc1c(SCC(=O)OCc2ccccc2)nsc1SCC(=O)OCc1ccccc1 | 14.1%
60 | COC(=O)CSc1nsc(SCC(=O)OC)c1C#N | -0.76%
61 | CSc1snc(SCC(N)=O)c1C#N | -0.39%
62 | CC(=O)CSc1nsc(SCC(C)=O)c1C#N | -3.69%
63 | CCC(C)N(C(=O)COC(=O)c1nc2nc(C)cc(C)n2n1)C1CCS(=O)(=O)C1 (stereo not given) | 5.26%
64 | CCCOc1ccc(CC2CCC(=O)NC2=O)cc1 (stereo not given) | 5.69%
65 | COc1ccc(CNS(=O)(=O)c2ccc3c(c2)NC(=O)C(C)S3)cc1 (stereo not given) | 6.65%
66 | CCc1c(C)sc(NC(=S)N2CCN(S(C)(=O)=O)CC2)c1C(=O)OC | 0.54%
67 | CCc1c(C)sc(NC(=S)N2CC(C)OC(C)C2)c1C(=O)OC (stereo not given) | 3.86%
68 | CCN(CC(=O)NCc1ccc(Cl)cc1)C(=O)CN1C(=O)NC(C)(c2ccccc2)C1=O (stereo not given) | -3.75%
69 | CCOC(=O)C(C)NC(=O)c1cn(-c2ccc(OC)cc2)c(=O)c2ccccc12 (stereo not given) | 3.17%
70 | CCC(C)NC(=O)c1cn(-c2cccc(OC)c2)c(=O)c2ccccc12 (stereo not given) | 4.02%
71 | N#C/C(C(N)=O)=C1/SC=C(c2ccccc2)N1c1ccccc1 | -6.75%
72 | NS(=O)(=O)c1ccc(NC(=S)NC(=O)c2ccc(Br)o2)cc1 | -3.72%

Row | SMILES | inhibition
73 | Cc1ccc(S(=O)(=O)NC(=O)Nc2ccc(C)cc2C)cc1 | -6.63%
74 | Cn1c(=O)c2c(ncn2CC(=O)Nc2ccc(N3CCOCC3)cc2)n(C)c1=O | -5.62%
75 | O=C(O)CN=CC1=C(O)CC(c2ccccc2)CC1=O (stereo not given) | 4.73%
76 | N/C(Cc1ccc([N+](=O)[O-])cc1)=N\OC(=O)c1ccc([N+](=O)[O-])cc1 | 44.8%
77 | N/C(Cc1ccc(Cl)cc1)=N\OC(=O)c1ccc2ccccc2c1 | 0.18%
78 | CCCCn1c(N)c(N(CCOC)C(=O)c2cccc(S(=O)(=O)N3CCCCCC3)c2)c(=O)[nH]c1=O | -2.07%
79 | CC(=O)Oc1cccc(N2C(=O)c3ccccc3C2=O)c1 | -13.4%
80 | CC(=O)Oc1ccc(C#C/C=C2\c3ccccc3C(=O)N2c2ccccc2)cc1 | 22.6%
81 | Cc1nc2c(cc1NC(=O)C(C)(C)C)nc(C)n2Cc1ccccc1 | -8.25%
82 | Nc1ccc2oc(-c3ccccc3Cl)cc(=O)c2c1O | -3.11%
83 | O=c1cc(-c2ccccc2Cl)oc2cccc(O)c12 | 1.24%
84 | COc1ccccc1N(CC(=O)NCCSC(C)(C)C)S(C)(=O)=O | 2.68%
85 | COc1ccc2oc(C(=O)c3ccccc3)c(NC(=O)CN3CCN(C)CC3)c2c1 | 15.4%
86 | CN1CCN(CC(=O)Nc2c(C(=O)c3ccccc3)oc3ccccc23)CC1 | 3.75%
87 | COC(C[C@@H]1O[C@H]1C(=O)COCc1ccccc1)OC | -5.79%
88 | O=C(Cn1ccc([N+](=O)[O-])n1)NCc1cccnc1 | 4.03%
89 | CCCCSC1(SCCCC)N=C(N)C2(C#N)C(c3ccccc3)NC(C)=CC12C#N (stereo not given) | -0.17%
90 | CCCC(=O)Nc1ccccc1NC(=O)CCC | 0.31%
91 | CCC(=O)Nc1cccc2ccccc12 | -0.62%
92 | COc1ccc(C(=O)N(c2ccc(OC)cc2)S(=O)(=O)c2cccs2)cc1 | 4.22%
93 | NC(=O)CSc1nc2cc(Cl)ccc2c(=O)n1C1CCCCC1 | -1.2%
94 | COc1ccc(-c2cc3c(=O)n(CC(=O)NCc4ccccc4OC)ncn3n2)cc1 | -8.29%
95 | C/C(=N/NC(=O)c1cccs1)c1ccc(N2CCOCC2)cc1 | -6.32%
